Results published in PubChem BioAssay.
The source made the active and inactive calls.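 The calls were made as follows, unless noted: active = fluorescence slope after compound addition differing from the mean of all screened samples at 99.7% confidence, in either direction; inactive = the rest.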

What was measured:
[1] = inhibitors of TNFa-induced NFkB p65 translocation, primary screen, imaging, HUVEC, MLSMR starter and 10KST1 sets (AID 438;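 active = inhibition above 20% together with a positive visual image hit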;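 also: compound added about 3h40 before a 20 min TNFalpha stimulation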;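 as to inhibition: signal is the nuclear over cytoplasmic p65 intensity ratio per well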); conditions: HUVEC TNFa-induced p65 nuclear translocation; cell count: measured here: nuclei count (cytotoxicity indicator), at 2.08 µM; inhibition: at 2 µM, stronger effect = higher value, 0% TNFa-plus-vehicle, 100% no-TNFa wells
[2] = inhibitors of mutant huntingtin aggregation, primary screen, imaging, exon1htt(103Q)mCFP cells, high-content imaging (AID 483;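 active = visual image review flags a hit and inhibition of aggregation exceeds 20%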;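 also: compound exposure lasted 3 days before fixation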;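 as to nuclei count: percent of the per-plate median nuclei count of sample wells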); conditions: exon1htt(103Q)mCFP cell line, aggregate imaging, at 2 µM; inhibition of aggregation: stronger effect = higher value; nuclei count: measured here: cell count, toxicity
[3] = inhibitors of E-selectin induction by TNFa, primary screen, imaging, HUVEC, immunofluorescence, MLSMR starter and 10KST1 sets (AID 487;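 active = visually confirmed hit in the image check and inhibition above 20%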;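 as to inhibition: signal is fraction of cell area covered by stained E-selectin grains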;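 as to nuclei count: 100% = median nuclei count of all wells on the same plate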); conditions: HUVEC TNFalpha-induced E-selectin immunofluorescence imaging, at 2 µM; inhibition: stronger effect = higher value; nuclei count: measured here: cell number, toxicity
[4] = target: Voltage-gated potassium channel subunit beta-2 (Rattus norvegicus) (UniProt P62483); test: KvBeta enzyme negative modulators, primary screen, biochemical, NADPH fluorescence (AID 622;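 active = fluorescence slope higher than the sample average by over 3 SD, cut at about -0.22 in these data, passing the limit was not always enough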;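 also: slope of raw intensity against log time taken from 70 to 1610 s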); conditions: recombinant KvBeta, 4-cyanobenzaldehyde reduction, at 10 µM, stronger effect = higher value
Voltage-gated potassium channel subunit beta-2 (Rattus norvegicus), sequence (P62483 whole entry, looked up): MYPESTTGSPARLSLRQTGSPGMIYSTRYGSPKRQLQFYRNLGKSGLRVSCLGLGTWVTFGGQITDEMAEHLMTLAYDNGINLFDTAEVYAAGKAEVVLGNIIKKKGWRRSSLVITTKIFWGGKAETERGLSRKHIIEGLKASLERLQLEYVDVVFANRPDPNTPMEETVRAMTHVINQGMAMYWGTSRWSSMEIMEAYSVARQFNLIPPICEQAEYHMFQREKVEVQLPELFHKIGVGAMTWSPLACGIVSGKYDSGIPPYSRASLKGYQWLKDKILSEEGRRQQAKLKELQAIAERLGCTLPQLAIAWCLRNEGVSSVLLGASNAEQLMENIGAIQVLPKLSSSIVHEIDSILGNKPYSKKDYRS

[5] = target: Voltage-gated potassium channel subunit beta-2 (Rattus norvegicus) (UniProt P62483); test: KvBeta positive modulators, primary screen, biochemical, NADPH fluorescence (AID 623;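 active = NADPH fluorescence slope more negative than the mean of all samples by about 3 SD, 99.7% confidence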;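 also: fluorescence intensity change per second fitted from 20 to 320 s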); conditions: Recombinant KvBeta, NADPH fluorescence decrease slope, 10 min; at 10 µM; stronger effect = lower value
[6] = target: Alpha-2C adrenergic receptor (Homo sapiens) (UniProt P18825); test: modulators of alpha2C/GIRK thallium flux, primary screen, cell-based, HEK293 alpha2C/GIRK1/2 (AID 624); conditions: thallium flux BTC fluorescence, at 10 µM, actives lie on both sides;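 also: slope of fluorescence ratio to pre-addition baseline per second over 15 to 24 s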
Alpha-2C adrenergic receptor (Homo sapiens), sequence (P18825 whole entry, looked up): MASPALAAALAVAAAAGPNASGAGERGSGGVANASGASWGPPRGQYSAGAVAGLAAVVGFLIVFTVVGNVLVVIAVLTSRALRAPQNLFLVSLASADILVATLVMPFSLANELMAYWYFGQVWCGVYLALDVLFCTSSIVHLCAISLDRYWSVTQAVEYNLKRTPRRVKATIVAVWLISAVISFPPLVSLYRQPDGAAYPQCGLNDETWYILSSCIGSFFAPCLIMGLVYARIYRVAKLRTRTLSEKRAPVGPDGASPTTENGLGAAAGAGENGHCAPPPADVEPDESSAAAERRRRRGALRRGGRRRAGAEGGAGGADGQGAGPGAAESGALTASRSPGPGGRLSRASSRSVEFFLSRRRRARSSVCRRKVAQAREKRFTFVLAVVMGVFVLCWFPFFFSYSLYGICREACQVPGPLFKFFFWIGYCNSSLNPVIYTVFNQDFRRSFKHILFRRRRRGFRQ

[7] = inhibitors of Sendai virus-induced IRF3 signaling, primary screen, TLR/RLR signaling modifier project, cell-based, Sendai virus stimulus, luciferase, 10K MLSCN set (AID 602276;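 active = inhibition at or above 50% at 10 µM; inactive = inhibition below 50%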;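 also: firefly luciferase from ISG56 promoter only with Renilla not read in this screen; 0% = Sendai virus plus DMSO and 100% = medium plus DMSO without virus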); conditions: HEK293 RL24 IRF3 luciferase reporter, at 10 µM, stronger effect = higher value
[8] = inhibitors of poly I:C-induced TLR3 signaling, primary screen, cell-based, poly I:C stimulus, luciferase, 10K MLSCN set (AID 602277;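 active = inhibition of the reporter signal at or above 50%; inactive = inhibition below 50%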); conditions: HEK293-TLR3 RL24 IRF3 luciferase reporter, at 10 µM, stronger effect = higher value

Row | SMILES | cell count [1] | inhibition [1] | inhibition of aggregation [2] | nuclei count [2] [%] | inhibition [3] | nuclei count [3] [%] | fluorescence slope [4] | NADPH fluorescence slope [5] | slope [6] | inhibition [7] | inhibition [8]
1 | CCN(CCCNC(=O)CC1Oc2ccc(C)cc2NC1=O)Cc1ccccc1 (stereo not drawn) | 548 | 5.1% (inactive) | 30.8% (inactive) | 102 | -42.9% (inactive) | 128 | -0.495 (inactive) | -4.4e-05 (inactive) | 0.00631 (inactive) | -5.16% (inactive) | 30.7% (inactive)
2 | N/C(=N/O)c1nc(N2CCCC2)nc(N(c2ccccc2)c2ccccc2)n1 | 371 | 0.4% (inactive) | -18.1% (inactive) | 90.7 | -300% (inactive) | 104 | -0.593 (inactive) | -3.2e-05 (inactive) | 0.00592 (inactive) | 13.2% (inactive) | 40.9% (inactive)
3 | O=C(NC(=O)c1cccc(F)c1)OC[C@@H]1CCCN2CCCC[C@H]12 | 600 | -5.8% (inactive) | -12.4% (inactive) | 77.9 | -55.2% (inactive) | 113 | -0.491 (inactive) | 1.1e-05 (inactive) | 0.00714 (inactive) | 8.41% (inactive) | 28.6% (inactive)
4 | CC(C)N(C(=O)CSc1nnc(NC(=O)C2CCC2)s1)C(C)C | 599 | -0.6% (inactive) | -7.3% (inactive) | 86.3 | -108% (inactive) | 110 | -0.466 (inactive) | 2.4e-05 (inactive) | 0.00479 (inactive) | 17.8% (inactive) | 25.1% (inactive)
5 | O=C(CSc1nc(N2CCCCC2)nc(N2CCCCC2)n1)Nc1nccs1 | 280 | -7% (inactive) | 5.5% (inactive) | 96.9 | -32.8% (inactive) | 72.8 | -0.531 (inactive) | 7.9e-06 (inactive) | 0.00662 (inactive) | 1.6% (inactive) | 52.4% (active)
6 | O=C1c2ccccc2S(=O)(=O)N1CC(O)Cn1c2ccccc2c2ccccc21 (stereo not drawn) | 397 | 1% (inactive) | 8.8% (inactive) | 105 | -121% (inactive) | 118 | -0.421 (inactive) | -4.3e-05 (inactive) | 0.00434 (inactive) | 5.13% (inactive) | 30.2% (inactive)
7 | O=C(CN1C(=O)CCS(=O)(=O)c2ccccc21)Nc1cccc(F)c1 | 383 | -6.8% (inactive) | -2.1% (inactive) | 113 | -27.1% (inactive) | 135 | -0.335 (inactive) | -4.5e-05 (inactive) | 0.00547 (inactive) | 1.07% (inactive) | 10.8% (inactive)
8 | O=C(NCC(=O)N(c1cnc2ccccc2c1)C(C(=O)NC1CCCC1)c1ccncc1)c1ccco1 (stereo not drawn) | 501 | -7.1% (inactive) | -3.6% (inactive) | 102 | -6.5% (inactive) | 107 | -0.532 (inactive) | 5.2e-05 (inactive) | 0.00551 (inactive) | 15.1% (inactive) | 17.8% (inactive)
9 | CS(=O)(=O)N1CCC(C(=O)NCCC2=CCCCC2)CC1 | 427 | 4.2% (inactive) | 8% (inactive) | 100 | -89.9% (inactive) | 106 | -0.382 (inactive) | -2.9e-05 (inactive) | 0.00662 (inactive) | 12.6% (inactive) | 8.24% (inactive)
10 | Cc1ccc(-c2noc(CCC(=O)N3CCN(c4cccc(C(F)(F)F)c4)CC3)n2)cc1 | 647 | 7.6% (inactive) | -10.2% (inactive) | 95.8 | -36.9% (inactive) | 111 | -0.391 (inactive) | -5.4e-05 (inactive) | 0.00562 (inactive) | 9.01% (inactive) | 6.71% (inactive)
11 | COc1ccc(S(=O)(=O)N2CCC(C(=O)Nc3c(F)cccc3F)CC2)cc1 | 741 | -9.2% (inactive) | 7% (inactive) | 108 | -55.4% (inactive) | 126 | -0.392 (inactive) | 3.8e-05 (inactive) | 0.00504 (inactive) | -10.2% (inactive) | 1.61% (inactive)
12 | C=CCc1ccccc1OCCCCN1CCCC1 | 750 | -8% (inactive) | 9.9% (inactive) | 87.9 | -10.4% (inactive) | 114 | -0.497 (inactive) | -3.1e-05 (inactive) | 0.00605 (inactive) | -11.7% (inactive) | 19.4% (inactive)
13 | O=c1[nH]c(NCc2ccco2)nnc1Cc1ccccc1Cl | 643 | 1.8% (inactive) | -15.1% (inactive) | 111 | -18.6% (inactive) | 124 | -0.515 (inactive) | -0.000182 (inactive) | 0.0051 (inactive) | 6.89% (inactive) | 40.7% (inactive)
14 | O=C1NC2=C(C(=O)CCC2)C(c2ccc3ncccc3c2)N1 (stereo not drawn) | 513 | 1.5% (inactive) | 1.9% (inactive) | 126 | -13.9% (inactive) | 116 | -0.541 (inactive) | -5e-05 (inactive) | 0.00696 (inactive) | 9.39% (inactive) | 8.99% (inactive)
15 | O=C(COc1cccc(Oc2ccccc2)c1)Nc1ncccn1 | 739 | 3.1% (inactive) | 12.8% (inactive) | 103 | -25.1% (inactive) | 111 | -0.609 (inactive) | -1.1e-05 (inactive) | 0.00604 (inactive) | 4.77% (inactive) | 4.74% (inactive)
16 | COc1ccc2c(c1)cc(C(=O)O)n2C | 773 | 4.2% (inactive) | -20.2% (inactive) | 77.6 | -10.3% (inactive) | 128 | -0.393 (inactive) | -6.4e-05 (inactive) | 0.00479 (inactive) | 11.6% (inactive) | 23.7% (inactive)
17 | O=C(NC1CCN(Cc2ccccc2)CC1)C1CCN(S(=O)(=O)c2cccc3cccnc23)CC1 | 526 | -11.6% (inactive) | 7.8% (inactive) | 83.4 | -4.4% (inactive) | 99.2 | -0.561 (inactive) | 7.4e-08 (inactive) | 0.00666 (inactive) | -12.5% (inactive) | 8.2% (inactive)
18 | CN(C)c1ccc(CNn2cnnc2)cc1 | 499 | 4.4% (inactive) | 3.2% (inactive) | 68.8 | -50.6% (inactive) | 102 | -0.369 (inactive) | 1.6e-05 (inactive) | 0.00382 (inactive) | 5.14% (inactive) | 16.1% (inactive)
19 | O=C1N=C(N2CCOCC2)CS1 | 309 | 3.4% (inactive) | -6.9% (inactive) | 90.7 | 36% (inactive) | 95.1 | -0.519 (inactive) | -1.2e-05 (inactive) | 0.00426 (inactive) | 6.09% (inactive) | 10.7% (inactive)
20 | COC(=O)c1nnn(-c2ccccc2)c1N | 314 | 10.6% (inactive) | 19% (inactive) | 92 | -13.3% (inactive) | 117 | -0.506 (inactive) | -2.7e-05 (inactive) | 0.00571 (inactive) | 6.82% (inactive) | 11.8% (inactive)
21 | Cc1ccc2c(C)nc(NC3=NCN(C(C)C)CN3)nc2c1 | 604 | 4.7% (inactive) | 5.5% (inactive) | 93.5 | -33.7% (inactive) | 125 | -0.543 (inactive) | 1.2e-05 (inactive) | 0.0049 (inactive) | 11.3% (inactive) | 14.9% (inactive)
22 | O=C(CS(=O)CC(=O)Nc1cccc2c1CCCC2)Nc1ccc(F)cc1 (stereo not drawn) | 210 | 2.1% (inactive) | -8.6% (inactive) | 84.1 | 26.9% (inactive) | 80.2 | -0.621 (inactive) | 1e-05 (inactive) | 0.00343 (inactive) | 12.7% (inactive) | 18.9% (inactive)
23 | Clc1ccc2c(c1)[C@H]1OCC[C@H]1[C@@H](c1ccco1)N2 | 824 | 5.5% (inactive) | -3.2% (inactive) | 98.8 | -101% (inactive) | 125 | -0.572 (inactive) | -3.2e-05 (inactive) | 0.00552 (inactive) | -42.9% (inactive) | -122% (inactive)
24 | Cc1cc(C(=O)NCc2ccc(S(N)(=O)=O)cc2)cs1 | 321 | 4.7% (inactive) | -10.8% (inactive) | 108 | 9.5% (inactive) | 91.3 | -0.63 (inactive) | -2.4e-05 (inactive) | 0.00394 (inactive) | 13.4% (inactive) | 10.9% (inactive)
25 | CCn1cc(C(C)NC(=O)COc2ccc(Cl)cc2C)c(C)n1 (stereo not drawn) | 713 | -14.6% (inactive) | 0.6% (inactive) | 130 | -64.7% (inactive) | 105 | -0.404 (inactive) | -2.9e-05 (inactive) | 0.00313 (inactive) | 1.5% (inactive) | 14.6% (inactive)
26 | CCOc1nc(OCC)nc(N2CCC(C)CC2)n1 | 499 | 9.1% (inactive) | 5.9% (inactive) | 106 | -118% (inactive) | 138 | -0.242 (inactive) | -3.2e-05 (inactive) | 0.005 (inactive) | 16.6% (inactive) | 20.5% (inactive)
27 | CCCn1c(O)c(CN2CCCC(C)C2)c(C)c(C#N)c1=O (stereo not drawn) | 673 | -16.4% (inactive) | 2.6% (inactive) | 91.2 | -59.7% (inactive) | 113 | -0.472 (inactive) | -2.9e-05 (inactive) | 0.00503 (inactive) | 13.3% (inactive) | 22.1% (inactive)
28 | COc1ccc(-c2ccc(Nc3ccc(S(=O)(=O)N4CCCC4)cc3)nn2)cc1OC | 702 | -6.1% (inactive) | -4.9% (inactive) | 103 | -94.1% (inactive) | 109 | -0.601 (inactive) | -4.3e-05 (inactive) | 0.004 (inactive) | -5.55% (inactive) | -13.6% (inactive)
